# PubChem BioAssay (NCATS)
# Unmarked numbers belong to inactive results. Results filed as inconclusive are left out. A call without a number means that no potency is given here. Active and inactive are the calls of the source. Unless noted, calls come from the whole dose curve; as a rule, active = well fitted curve in the direction sought with a large enough effect; inconclusive = small, poorly fitted or top-dose-only effect, or another doubt; inactive = no such curve, though single readings can be large; an effect the other way counts as inactive or inconclusive.
# Experiments:
# [1] = biological target: Cytochrome P450 1A2 (Homo sapiens) (UniProt P05177); test: p450-cyp1a2 (AID 410; calls by dose curve; note: potency is the fitted concentration of half-maximal effect)
# Method in brief: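 Inhibition was calculated relative to 57 uM furafylline (full inhibition). The reaction used human CYP1A2 at 20nM with Luciferin-ME at its Km, 100uM, driven by an NADPH-regenerating system for 60 min at room temperature.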
# [2] = NFAT Signaling Pathway (AID 444; active = well fitted curve in either direction with a large enough effect, not every such curve was filed as active;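 note: carbachol stimulus at about its EC50 of 1 µM final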); details: Jurkat NFAT-bla M1, carbachol, beta-lactamase ratio, 5 h; at 17.2 µM (top of the series) unless noted
# Method in brief: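 Jurkat cells carrying an NFAT-driven β-lactamase reporter and co-transfected muscarinic M1 receptor were treated with compound plus carbachol (1 uM final, an EC50 level) for 5 h at 37 °C. CCF4 loading followed for 1 h at RT; 460/530 nm ratio gave %activity.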
# [3] = Stat Signaling Pathway (AID 446; active = well fitted curve in either direction with a large enough effect, not every such curve was filed as active;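 note: ME-180 cervical cancer cells given 40 pM IL-6 alongside compound; SIE-controlled beta-lactamase reporter measured as 460/530 nm FRET emission ratio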); details: ME-180 SIE beta-lactamase reporter, IL-6 stimulated, 5 h; at 17.2 µM (top of the series) unless noted
# Method in brief: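 Screening format detects activators and inhibitors alike: ME-180 SIE-bla cells stimulated at 40 pM IL-6 for 5 hrs with compound, then dual-emission beta-lactamase read at 405 nm excitation.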
# [4] = biological target: Glucocorticoid receptor (Homo sapiens) (UniProt P04150); test: GR-GFP Redistribution (AID 450;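 active = compounds whose dose series gives a full or clear partial fitted curve of increased nuclear translocation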; note: potency is the fitted concentration of half-maximal effect)
# [5] = biological target: Glucocorticoid receptor (Homo sapiens) (UniProt P04150); test: GR-EFC Redistribution (AID 451; calls by dose curve; note: potency is the fitted concentration of half-maximal effect); details: CHO-K1 GR-EFC translocation, beta-gal luminescence, 2 h
# Method in brief: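 CHO-K1 cells stably expressing nuclear-localized β-gal enzyme acceptor and GR fused C-terminally to the enzyme donor fragment; ligand-driven nuclear translocation restores β-gal by complementation. Compounds titrated up to 46 uM final, 2 h at 37 °C; luminescence read.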
# [6] = biological target: 3',5'-cyclic-AMP phosphodiesterase 4B (Homo sapiens) (UniProt Q07343); test: qHTS Assay for Inhibitors of PDE-IV (AID 607; active = well fitted activation curve with a large enough effect in the main read-out, with a control signal flat, not every such curve was filed as active)
# Method in brief: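 The readout is membrane depolarisation from a cAMP-sensing CNG channel, detected with a potential dye at ex 535/em 590. Cells were HEK293-derived (endogenous PDE-IV) at 1000 cells/well, titrated up to 22.9 uM final.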
# [7] = biological target: Guanine nucleotide-binding protein G(i) subunit alpha-1 (Homo sapiens) (UniProt P63096); test: qHTS Assay for Inhibitors of RGS12 GoLoco Motif Activity (Green Fluorophore) (AID 879);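 note: negative values mean loss of peptide binding seen as reduced polarization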
# Method in brief: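 Fluorescence polarization assay: 50 nM Gαi1 with 10 nM FITC-labeled RGS12 GoLoco peptide in 10 mM Tris pH 7.5, 150 mM NaCl, 0.1 mM GDP, 0.05% NP40, 10 min at room temperature with compound.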
# [8] = biological target: Cytochrome P450 2C9 (Homo sapiens) (UniProt P11712); test: qHTS Assay for Inhibitors and Substrates of Cytochrome P450 2C9 (AID 883); note: nearly all actives have a fitted effect of over 60% in size
# Method in brief: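 A luminogenic readout tracked human CYP2C9 (10nM) converting deoxyluciferin (100uM, at KM) in 25mM KPO4 during 60 min at 37C with regenerated NADPH. Values normalized to 57uM sulphaphenazole as complete inhibition.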
# [9] = biological target: Cytochrome P450 3A4 (Homo sapiens) (UniProt P08684); test: qHTS Assay for Inhibitors and Substrates of Cytochrome P450 3A4 (AID 884); note: nearly all actives have a fitted effect of over 50% in size; note: potency is the fitted concentration of half-maximal effect
# Method in brief: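 20 nM human CYP3A4 with 25 uM Luciferin-PPXE (at KM) in 200 mM KPO4, preincubated 10 min with compound; NADPH regeneration started a 60 min RT reaction. Luciferin detected by luminescence, normalized to 57 uM ketoconazole as full inhibition.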
# [10] = biological target: Cytochrome P450 2D6 (Homo sapiens) (UniProt P10635); test: qHTS Assay for Inhibitors and Substrates of Cytochrome P450 2D6 (AID 891);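 note: luciferin methyl ether substrate demethylated by CYP2D6 with NADPH regeneration; nearly all actives have a fitted effect of over 60% in size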
# Method in brief: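 Human CYP2D6 (5 nM) with 30 uM Luciferin-ME EGE (at Km) in 100 mM KPO4, compound preincubated 10 min, then NADPH regeneration system for 60 min at room temperature. Luciferin read by luminescence; normalized to 1.43 uM quinidine.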
# [11] = biological target: Cytochrome P450 2C19 (Homo sapiens) (UniProt P33261); test: qHTS Assay for Inhibitors and Substrates of Cytochrome P450 2C19 (AID 899); note: nearly all actives have a fitted effect of over 60% in size
# Method in brief: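 NADPH-dependent conversion of Luciferin-H EGE (10uM, at KM) by 5nM enzyme in 50mM KPO4, 60 min at 37C following 10 min compound preincubation. Stopped with luciferin detection buffer; luminescence read after 20 min.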
# [12] = biological target: Muscarinic acetylcholine receptor M1 (Rattus norvegicus) (UniProt P08482); test: qHTS Assay for Antagonists of Acetylcholine Muscarinic M1 Receptor: Measurement of IP-One Response (AID 944); note: nearly all actives have a fitted effect of over 75% in size
# Method in brief: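 Steps: plate transfected CHO-M1 cells overnight; add test compound, 10 min; add carbachol (200 nM, EC80) in stimulation buffer with LiCl; incubate 30 min; add labelled IP1 tracer and anti-IP1 antibody in lysis buffer; read HTRF after 10 min.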
# [13] = biological target: Pyruvate kinase (Leishmania mexicana) (UniProt Q27686); test: qHTS Validation Assay for Inhibitors of Leishmania Mexicana Pyruvate Kinase (AID 945); note: potency is the fitted concentration of half-maximal effect
# Method in brief: (§1)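 Eight-point qHTS titrations; enzyme 0.2 nM LmPYK (E451W mutant); substrates 0.5 mM PEP, 0.1 mM ADP; 7 mM MgCl2; 1 h room temperature; PKLight luminescence normalized to neutral control.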
# [14] = biological target: Pyruvate kinase PKM (Homo sapiens) (UniProt P14618); test: qHTS Assay for Inhibitors of Human Muscle Pyruvate Kinase (AID 958)
# Method in brief: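 Screening used highly purified human pyruvate kinase M2 under submaximal activity, with PEP at its Km and ADP below Km. After an hour at room temperature, ATP was read by luciferase luminescence.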
# [15] = biological target: Pyruvate kinase (Leishmania mexicana) (UniProt Q27686); test: qHTS Validation Assay for Activators of Leishmania Mexicana Pyruvate Kinase (AID 959)
# Method in brief: as §1
# [16] = biological target: Alpha-galactosidase A (Homo sapiens) (UniProt P06280); test: Counterscreen for Glucocerebrosidase Inhibitors: qHTS Assay for Human alpha-Galactosidase at pH 4.5 (AID 992)
# Method in brief: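 Concentration-response curves (0.7 nM to 77 uM final) were modeled with the Hill equation to give AC50. Reactions: 2 nM enzyme, 80 uM fluorogenic alpha-galactoside, pH 4.5 citric acid buffer, 20 min, room temperature.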
# [17] = biological target: alpha-glucosidase (Oryza sativa, rice) (UniProt Q653V4); test: Counterscreen for Glucocerebrosidase Inhibitors: qHTS Assay for Rice alpha-Glucosidase at pH 5.0 (AID 997)
# Method in brief: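 Rice alpha-glucosidase (4 nM final) with 400 uM 4-methylumbelliferyl-alpha-D-glucopyranoside in citrate buffer pH 5.0, 20 min at room temperature, stopped at pH 10; fluorescence 365/440 nm, compounds 0.7 nM–77 uM, AC50 from Hill fits.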
# [18] = biological target: Mitogen-activated protein kinase 10 (Mus musculus) (UniProt Q61831); test: JNK3 AlphaScreen Assay (AID 530; active = well fitted curve in either direction with a large enough effect, not every such curve was filed as active;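 note: kinase came from lysate of stimulated human HepG2 cells; signal reports phosphorylation of biotinylated GST-cJun 1-79 at Ser73 with 10 µM ATP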)
# Method in brief: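 JNK3 came from HepG2 lysates pre-activated with IL-1beta and TNF-alpha and phosphorylated biotinylated GST-cJun (1-79) at 10 uM ATP, pH 7.6, room temperature. Compounds were titrated. AlphaScreen signal used anti-phospho-cJun (Ser73) antibody.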
# [19] = qHTS Assay for Identification of Small Molecule Agonists for Thrombopoietin (TPO) Signaling Pathway (AID 917)
# Method in brief: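 Murine Ba/F3 cells expressing human TPO receptor and GPIIb-promoter luciferase, IL-3-starved overnight, given compound plus TPO at 26 pM (EC50). After 24 h at 37 C, 5% CO2, luminescence read.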
# [20] = biological target: Muscarinic acetylcholine receptor M1 (Rattus norvegicus) (UniProt P08482); test: qHTS Assay for Antagonists of Acetylcholine Muscarinic M1 Receptor: Kinetic Measurement of Intracellular Calcium Response (AID 943); note: potency is the fitted concentration of half-maximal effect; nearly all actives have a fitted effect of over 75% in size
# Method in brief: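 Intracellular calcium flux, recorded with Fluo-4 in a kinetic plate reader, served as signal; the response to carbachol at EC80 (100 nM final) was taken as maximal over minimal fluorescence after a 10 min compound pre-incubation in rat M1-CHO cells.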
# [21] = biological target: Pyruvate kinase PKM (Homo sapiens) (UniProt P14618); test: qHTS Assay for Activators of Human Muscle Pyruvate Kinase (AID 954; active = well fitted curve in the direction sought with a large enough effect, not every such curve was filed as active)
# Method in brief: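 Reaction: 0.1 nM purified PKM2 with 0.5 mM phosphoenolpyruvate and 0.1 mM ADP, room temperature, 1 h. Readout: luciferase-based ATP luminescence after stop reagent. Activators judged against a 0.3 nM enzyme column.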
# [22] = biological target: Cytochrome P450 3A4 (Homo sapiens) (UniProt P08684); test: qHTS Assay for Activators of Cytochrome P450 3A4 (AID 885); note: nearly all actives have a fitted effect of over 65% in size
# Method in brief: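 Steps: enzyme/substrate mix dispensed; compound added, 10 min RT; NADPH regeneration solution added, 60 min RT; luciferin detection buffer stops reaction; 20 min later luminescence measured.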
# [23] = qHTS Assay for Identification of Small Molecule Antagonists for NFkB Signaling Pathway (AID 895; active = well fitted inhibition curve with a large enough effect in the signal ratio, with a control signal flat, not every such curve was filed as active; the % refers to the signal ratio)
# Method in brief: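 NFkB-bla ME-180 cervical carcinoma cells with beta-lactamase reporter under NFkB response element; compounds added, then TNF alpha at 10 pM final (EC50), 5 h at 37 C. LiveBLAzer substrate 2 h, room temperature; emission 460/530 nm at 405 nm excitation.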
# Sequence of 3',5'-cyclic-AMP phosphodiesterase 4B (Homo sapiens) (Q07343 whole entry, looked up): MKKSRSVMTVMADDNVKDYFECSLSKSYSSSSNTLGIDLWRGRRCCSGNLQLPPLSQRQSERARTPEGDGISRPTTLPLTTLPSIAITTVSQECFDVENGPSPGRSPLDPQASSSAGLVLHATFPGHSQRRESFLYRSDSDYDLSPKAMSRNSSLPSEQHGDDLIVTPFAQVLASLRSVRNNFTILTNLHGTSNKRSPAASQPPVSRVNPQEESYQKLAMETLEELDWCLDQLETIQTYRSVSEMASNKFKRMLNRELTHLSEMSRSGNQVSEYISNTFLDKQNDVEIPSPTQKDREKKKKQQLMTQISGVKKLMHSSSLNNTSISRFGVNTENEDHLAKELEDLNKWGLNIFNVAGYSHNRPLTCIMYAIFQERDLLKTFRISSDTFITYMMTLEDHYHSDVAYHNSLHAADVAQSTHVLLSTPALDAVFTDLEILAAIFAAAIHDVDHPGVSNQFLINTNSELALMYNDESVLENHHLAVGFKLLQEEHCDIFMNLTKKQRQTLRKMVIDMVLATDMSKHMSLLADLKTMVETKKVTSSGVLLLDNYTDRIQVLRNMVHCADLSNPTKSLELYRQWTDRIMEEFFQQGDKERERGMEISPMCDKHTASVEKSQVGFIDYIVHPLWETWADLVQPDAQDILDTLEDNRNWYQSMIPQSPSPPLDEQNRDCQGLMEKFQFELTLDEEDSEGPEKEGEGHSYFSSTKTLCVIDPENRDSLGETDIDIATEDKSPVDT
# Sequence of Cytochrome P450 1A2 (Homo sapiens) (P05177 whole entry, looked up): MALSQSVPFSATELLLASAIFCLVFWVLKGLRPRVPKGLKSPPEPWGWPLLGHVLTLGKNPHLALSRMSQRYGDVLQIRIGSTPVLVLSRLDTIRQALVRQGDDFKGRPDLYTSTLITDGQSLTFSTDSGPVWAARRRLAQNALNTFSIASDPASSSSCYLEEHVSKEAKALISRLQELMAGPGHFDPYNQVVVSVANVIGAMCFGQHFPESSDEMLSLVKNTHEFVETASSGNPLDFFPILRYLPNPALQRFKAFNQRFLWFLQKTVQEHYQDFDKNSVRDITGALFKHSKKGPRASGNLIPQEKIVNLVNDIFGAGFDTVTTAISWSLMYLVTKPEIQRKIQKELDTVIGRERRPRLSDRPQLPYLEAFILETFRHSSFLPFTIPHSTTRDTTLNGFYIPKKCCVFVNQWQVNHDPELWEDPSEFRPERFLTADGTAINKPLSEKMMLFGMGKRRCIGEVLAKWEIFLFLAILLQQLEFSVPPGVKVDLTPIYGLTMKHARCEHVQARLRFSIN
# Sequence of Glucocorticoid receptor (Homo sapiens) (P04150 whole entry, looked up, the tested form may be a part): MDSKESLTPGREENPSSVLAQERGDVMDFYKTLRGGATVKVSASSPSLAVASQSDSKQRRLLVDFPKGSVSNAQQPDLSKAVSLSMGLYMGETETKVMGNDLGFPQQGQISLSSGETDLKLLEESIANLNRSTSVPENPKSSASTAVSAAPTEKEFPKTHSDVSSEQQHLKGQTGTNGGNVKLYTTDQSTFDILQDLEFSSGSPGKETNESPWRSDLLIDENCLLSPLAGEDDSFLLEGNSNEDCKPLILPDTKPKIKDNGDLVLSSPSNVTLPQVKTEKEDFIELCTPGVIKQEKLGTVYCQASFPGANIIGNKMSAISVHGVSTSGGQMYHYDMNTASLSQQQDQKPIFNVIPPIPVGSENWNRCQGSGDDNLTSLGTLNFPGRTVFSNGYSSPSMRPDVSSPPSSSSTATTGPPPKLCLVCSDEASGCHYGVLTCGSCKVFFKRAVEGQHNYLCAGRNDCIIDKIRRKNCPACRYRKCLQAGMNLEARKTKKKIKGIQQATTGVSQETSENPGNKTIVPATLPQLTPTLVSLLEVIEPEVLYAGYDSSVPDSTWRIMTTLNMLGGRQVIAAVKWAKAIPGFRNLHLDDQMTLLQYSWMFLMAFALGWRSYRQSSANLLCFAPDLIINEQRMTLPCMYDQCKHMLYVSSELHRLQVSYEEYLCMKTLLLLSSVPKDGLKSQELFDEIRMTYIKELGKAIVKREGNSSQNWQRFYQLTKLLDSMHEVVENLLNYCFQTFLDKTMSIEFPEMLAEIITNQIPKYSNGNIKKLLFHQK
# Sequence of Pyruvate kinase PKM (Homo sapiens) (P14618 whole entry, looked up): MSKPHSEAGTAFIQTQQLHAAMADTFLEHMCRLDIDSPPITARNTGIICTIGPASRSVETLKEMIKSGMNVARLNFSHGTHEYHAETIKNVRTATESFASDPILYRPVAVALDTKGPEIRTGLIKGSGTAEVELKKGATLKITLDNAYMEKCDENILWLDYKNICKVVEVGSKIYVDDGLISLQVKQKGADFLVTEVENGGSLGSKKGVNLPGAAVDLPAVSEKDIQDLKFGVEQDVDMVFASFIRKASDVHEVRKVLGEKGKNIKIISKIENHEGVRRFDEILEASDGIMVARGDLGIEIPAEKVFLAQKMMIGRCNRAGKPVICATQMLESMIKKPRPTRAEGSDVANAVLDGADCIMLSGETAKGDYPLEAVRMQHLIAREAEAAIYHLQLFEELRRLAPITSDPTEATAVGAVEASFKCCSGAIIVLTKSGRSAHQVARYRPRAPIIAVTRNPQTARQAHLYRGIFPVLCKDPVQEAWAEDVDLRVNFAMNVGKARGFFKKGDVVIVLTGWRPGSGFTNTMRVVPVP
# Sequence of Guanine nucleotide-binding protein G(i) subunit alpha-1 (Homo sapiens) (P63096 whole entry, looked up): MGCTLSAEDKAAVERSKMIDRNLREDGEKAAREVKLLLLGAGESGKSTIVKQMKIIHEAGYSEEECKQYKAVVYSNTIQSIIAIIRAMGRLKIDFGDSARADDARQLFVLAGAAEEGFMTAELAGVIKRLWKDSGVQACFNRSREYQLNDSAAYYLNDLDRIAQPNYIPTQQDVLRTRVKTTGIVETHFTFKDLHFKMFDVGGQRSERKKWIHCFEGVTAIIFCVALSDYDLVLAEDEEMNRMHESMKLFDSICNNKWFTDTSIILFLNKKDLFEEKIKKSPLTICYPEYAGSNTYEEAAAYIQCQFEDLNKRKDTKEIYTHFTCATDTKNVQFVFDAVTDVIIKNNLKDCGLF
# Sequence of Cytochrome P450 3A4 (Homo sapiens) (P08684 whole entry, looked up): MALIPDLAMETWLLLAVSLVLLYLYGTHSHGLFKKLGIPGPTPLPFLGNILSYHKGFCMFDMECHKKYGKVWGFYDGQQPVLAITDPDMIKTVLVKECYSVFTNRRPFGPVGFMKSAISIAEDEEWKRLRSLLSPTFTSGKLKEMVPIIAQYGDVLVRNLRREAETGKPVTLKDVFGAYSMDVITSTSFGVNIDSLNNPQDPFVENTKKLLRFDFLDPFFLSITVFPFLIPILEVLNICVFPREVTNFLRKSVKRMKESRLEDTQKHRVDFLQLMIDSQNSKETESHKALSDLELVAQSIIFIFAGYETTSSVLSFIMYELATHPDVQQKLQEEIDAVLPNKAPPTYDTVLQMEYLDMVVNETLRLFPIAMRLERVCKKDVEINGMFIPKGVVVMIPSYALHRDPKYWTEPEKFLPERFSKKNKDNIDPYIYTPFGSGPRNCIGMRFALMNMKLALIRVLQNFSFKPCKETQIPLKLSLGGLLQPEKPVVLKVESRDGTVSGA
# Sequence of Pyruvate kinase (Leishmania mexicana) (Q27686 2-499 E452W): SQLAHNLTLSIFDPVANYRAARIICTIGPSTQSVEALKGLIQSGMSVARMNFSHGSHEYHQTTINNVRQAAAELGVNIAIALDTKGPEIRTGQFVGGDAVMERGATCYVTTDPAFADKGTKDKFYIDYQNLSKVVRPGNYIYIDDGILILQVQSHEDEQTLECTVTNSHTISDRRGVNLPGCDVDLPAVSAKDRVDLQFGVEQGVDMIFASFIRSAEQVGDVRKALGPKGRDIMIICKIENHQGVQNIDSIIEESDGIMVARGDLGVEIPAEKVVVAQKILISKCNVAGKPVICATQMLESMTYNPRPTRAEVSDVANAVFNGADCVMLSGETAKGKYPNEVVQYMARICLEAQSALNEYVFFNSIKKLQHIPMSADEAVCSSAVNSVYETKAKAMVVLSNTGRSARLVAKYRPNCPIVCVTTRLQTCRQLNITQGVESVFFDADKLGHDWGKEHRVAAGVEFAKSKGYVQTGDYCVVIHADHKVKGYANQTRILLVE
# Sequence of Alpha-galactosidase A (Homo sapiens) (P06280 whole entry, looked up): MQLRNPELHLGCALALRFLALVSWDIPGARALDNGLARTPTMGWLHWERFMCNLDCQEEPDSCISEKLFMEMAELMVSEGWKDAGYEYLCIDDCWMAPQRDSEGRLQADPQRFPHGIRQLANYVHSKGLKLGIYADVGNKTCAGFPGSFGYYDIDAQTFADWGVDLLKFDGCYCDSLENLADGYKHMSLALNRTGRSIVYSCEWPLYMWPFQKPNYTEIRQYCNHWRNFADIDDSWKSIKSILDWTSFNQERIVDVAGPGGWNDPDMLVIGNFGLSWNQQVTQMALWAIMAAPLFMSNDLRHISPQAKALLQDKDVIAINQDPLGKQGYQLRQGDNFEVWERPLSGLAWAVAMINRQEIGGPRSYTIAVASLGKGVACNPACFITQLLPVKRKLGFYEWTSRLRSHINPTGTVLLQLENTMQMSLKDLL
# Sequence of Cytochrome P450 2D6 (Homo sapiens) (P10635 whole entry, looked up): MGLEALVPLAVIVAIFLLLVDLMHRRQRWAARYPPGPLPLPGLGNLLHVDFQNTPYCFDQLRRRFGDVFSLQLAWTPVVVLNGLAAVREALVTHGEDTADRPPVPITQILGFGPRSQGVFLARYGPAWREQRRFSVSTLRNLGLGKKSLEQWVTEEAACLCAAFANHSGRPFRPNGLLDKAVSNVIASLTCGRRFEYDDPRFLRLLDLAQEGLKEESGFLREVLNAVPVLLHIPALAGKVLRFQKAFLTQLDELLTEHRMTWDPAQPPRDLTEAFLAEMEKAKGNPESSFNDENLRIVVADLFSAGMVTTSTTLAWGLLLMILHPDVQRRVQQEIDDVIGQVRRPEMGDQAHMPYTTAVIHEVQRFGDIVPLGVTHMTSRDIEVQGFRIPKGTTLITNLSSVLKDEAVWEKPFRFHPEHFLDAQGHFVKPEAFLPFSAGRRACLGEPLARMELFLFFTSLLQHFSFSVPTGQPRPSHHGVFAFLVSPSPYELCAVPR
compound,measurement,setting,value
Nc1ncnc2c1ncn2[C@@H]1O[C@@H](COP(=O)(O)OP(=O)(O)OP(=O)(O)OP(=O)(O)OC[C@@H]2O[C@@H](n3cnc4c(N)ncnc43)[C@@H](O)[C@H]2O)[C@H](O)[C@@H]1O,Potency,[1],inactive
same,"activity change, negative = inhibition",[2],-0.343% [at 38 µM]
same,"activity, negative = inhibition",[3],32% [at 38 µM]
same,Potency,[4],> 46 µM
same,Potency,[5],> 46 µM
same,Potency,[6],inactive
same,outcome,[7],inactive
same,Potency,[8],inactive
same,Potency,[9],inactive
same,Potency,[10],inactive
same,Potency,[11],inactive
same,Potency,[12],inactive
same,Potency,[13],inactive
same,Potency,[14],inactive
same,Potency,[15],12.6 µM (active)
same,outcome,[16],inactive
same,outcome,[17],inactive
CCCCCCCCCCCCCCCCCC(=O)O[C@H](CC(=O)O)C[N+](C)(C)C,Potency,[1],inactive
same,"activity, negative = inhibition",[3],-28.3% [at 38 µM]
same,Potency,[4],> 46 µM
same,Potency,[5],> 46 µM
same,Potency,[18],inactive
same,Potency,[6],inactive
same,outcome,[7],inactive
same,Potency,[8],inactive
same,Potency,[19],inactive
same,Potency,[20],1 µM (active)
same,Potency,[13],inactive
same,outcome,[21],inactive
same,outcome,[16],inactive
same,outcome,[17],inactive
CC[C@]1(O)C[C@H]2CN(CCc3c([nH]c4ccccc34)[C@](C(=O)OC)(c3cc4c(cc3OC)N(C=O)[C@H]3[C@@](O)(C(=O)OC)[C@H](OC(C)=O)[C@@]5(CC)C=CCN6CC[C@]43[C@H]65)C2)C1,Potency,[1],inactive
same,"activity change, negative = inhibition",[2],-8.89% [at 38 µM]
same,"activity, negative = inhibition",[3],-14.3% [at 38 µM]
same,Potency,[4],> 46 µM
same,Potency,[5],> 46 µM
same,Potency,[6],inactive
same,outcome,[7],inactive
same,Potency,[9],3.98 µM (active)
same,Potency,[22],inactive
same,Potency,[10],inactive
same,Potency,[23],inactive
same,Potency,[13],inactive
same,outcome,[21],inactive
same,outcome,[16],inactive
same,outcome,[17],inactive
Oc1cc(O)cc(/C=C\c2ccc(O)c(O)c2)c1,Potency,[1],5.01 µM (active)
same,"activity change, negative = inhibition",[2],5.18% [at 38 µM]
same,Potency,[4],> 46 µM
same,Potency,[5],> 46 µM
same,Potency,[6],inactive
same,Potency,[22],inactive
same,Potency,[13],1.26 µM (active)
same,outcome,[21],inactive
same,Potency,[14],2.51 µM (active)
same,Potency,[15],inactive
same,outcome,[16],inactive
same,outcome,[17],inactive
O=C(/C=C\c1ccc(O)c(O)c1)OCCc1ccccc1,Potency,[1],1 µM (active)
same,"activity change, negative = inhibition",[2],-12.2% [at 38 µM]
same,"activity, negative = inhibition",[3],-10.7% [at 38 µM]
same,Potency,[4],> 46 µM
same,Potency,[5],> 46 µM
same,Potency,[6],inactive
same,outcome,[7],inactive
same,Potency,[22],inactive
same,outcome,[21],inactive
same,Potency,[15],inactive
same,outcome,[16],inactive
same,outcome,[17],inactive
